Data: PubChem BioAssay (EPA / NIEHS)
Inconclusive results are not listed. Active and inactive are the calls of the source. The calls were made as follows, unless noted: active = hit-call score of the fitted dose curve at least 0.9, where 1 is the maximum; inactive = score below 0.9.

What was measured:
PGR (gene 5241) [1] = biological target: PGR (gene 5241) (UniProt P06401); assay: TOX21_PR_BLA_Followup_Agonist_ratio: Tox21 HEK293 Progesterone Receptor (PR) Agonism Beta-lactamase Follow-Up Assay, Ratio (AID 2283933; active = hit-call score of the fitted dose curve at least 0.9, where 1 is the maximum)
Experimental: TOX21_PR_BLA_Followup is a secondary assay for specificity for the TOX21_PR_BLA_Agonist assay. To differentiate true PR agonists from cytotoxic substances, this follow up assay is multiplexed with a cell viability assay. The compounds were also tested for auto fluorescence that may interfere with the biological target readout resulting in potential false positives and/or negatives. To identify the compounds that stimulate PR signaling, a PR-UAS-bla GripTite cell line i.e. PR-UAS-bla HEK293T (Invitrogen, Carlsbad, CA, USA) containing a beta-lactamase reporter gene under the control of an UAS response element was used to screen Tox21 10K compound library. […] TOX21_PR_BLA_Followup_Agonist_ratio is an assay readout measuring reporter gene via receptor activity and designed using inducible reporter (beta lactamase induction) detected with GAL4 b-lactamase reporter gene. The signal is derived from the ratio of cleaved (ch2) to uncleaved (ch1) reporter gene substrate used as the measure of target activity.Data from the assay component TOX21_PR_BLA_Followup_Agonist_ratio was analyzed into 1 assay endpoint. This assay endpoint, TOX21_PR_BLA_Followup_Agonist_ratio, was analyzed in the positive analysis fitting direction relative to DMSO as the negative control and baseline of activity. […]

PGR (gene 5241) [2] = biological target: PGR (gene 5241) (UniProt P06401); assay: TOX21_PR_BLA_Followup_Antagonist_ratio: Tox21 HEK293 Progesterone Receptor (PR) Antagonism Beta-lactamase Follow-Up Assay, Ratio (AID 2283934; active = hit-call score of the fitted dose curve at least 0.9, where 1 is the maximum;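 also: PR-UAS-bla HEK293T cells stimulated with 1 nM R5020 agonist for 16 hr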)
Experimental: TOX21_PR_BLA_Followup is a secondary assay for specificity for the TOX21_PR_BLA_Agonist assay. To differentiate true PR agonists from cytotoxic substances, this follow up assay is multiplexed with a cell viability assay. The compounds were also tested for auto fluorescence that may interfere with the biological target readout resulting in potential false positives and/or negatives. To identify the compounds that stimulate PR signaling, a PR-UAS-bla GripTite cell line i.e. PR-UAS-bla HEK293T (Invitrogen, Carlsbad, CA, USA) containing a beta-lactamase reporter gene under the control of an UAS response element was used to screen Tox21 10K compound library. The cytotoxicity of the Tox21 compound library against the PR-bla cell line was tested in parallel by measuring the cell viability using CellTiter-Glo assay in the same wells. TOX21_PR_BLA_Followup_Antagonist_ratio is an assay readout measuring reporter gene via receptor activity and designed using inducible reporter (beta lactamase induction) detected with GAL4 b-lactamase reporter gene. The signal is derived from the ratio of cleaved (ch2) to uncleaved (ch1) reporter gene substrate used as the measure of target activity.Data from the assay component TOX21_PR_BLA_Followup_Antagonist_ratio was analyzed into 1 assay endpoint. This assay endpoint, TOX21_PR_BLA_Followup_Antagonist_ratio, was analyzed in the positive analysis fitting direction relative to DMSO as the negative control and baseline of activity. Using a type of inducible reporter, measures of receptor for gain-of-signal activity can be used to understand the reporter gene at the pathway-level as they relate to the gene NR3C3. Furthermore, this assay endpoint can be referred to as a primary readout, because this assay has produced multiple assay endpoints where this ratio serves a reporter gene function to understand target activity. To generalize the intended target to other relatable targets, this assay endpoint is annotated to the nuclear receptor intended target family, where the subfamily is steroidal.
Assay Protocol: PR-UAS-bla HEK293T cells were dispensed at 3,000 cells/4 uL of assay medium containing 2% charcoal stripped FBS per well into black wall/clear-bottom 1536-well plates using a Multidrop Combi (ThermoFisher Scientific, Waltham, MA) dispenser. […] After the plates were incubated at room temperature for 2 hours, fluorescence intensity was measured by an Envision plate reader (PerkinElmer, Shelton, CT).

[3] = TOX21_PR_BLA_Followup_Agonist_viability: Viability Assessment in the Tox21 HEK293 Progesterone Receptor (PR) Agonism Beta-lactamase Follow-Up Assay (AID 2283935; active = hit-call score of the fitted dose curve at least 0.9, where 1 is the maximum;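 also: cells exposed to compound for 16 hr at 37 °C; signal loss means lower viability so actives are cytotoxic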)
Procedure, shortened: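 HEK293T PR-UAS-bla, 3,000 cells/well, 2% CS-FBS; 6 hr pre-incubation; cpd in DMSO, 16 hr 37C; LiveBLAzer 2 hr RT, then CellTiter-Glo 30 min RT, luminescence. Decrease = lost viability.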

[4] = TOX21_PR_BLA_Followup_Antagonist_viability: Viability Assessment in the Tox21 HEK293 Progesterone Receptor (PR) Antagonism Beta-lactamase Follow-Up Assay (AID 2283936; active = hit-call score of the fitted dose curve at least 0.9, where 1 is the maximum;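 also: hits lower the luminescence signal meaning cytotoxicity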)
Procedure, shortened: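 PR-UAS-bla HEK293T cells (3,000/well, 2% charcoal-stripped FBS) given compound plus R5020 agonist, 16 h at 37C. CellTiter-Glo added after bla read, 30 min at room temperature; luminescence loss indicates cytotoxicity.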

PGR (gene 5241) [5] = biological target: PGR (gene 5241) (UniProt P06401); assay: TOX21_PR_LUC_Followup_Agonist: Tox21 HEK293 Progesterone Receptor (PR) Agonism Luciferase Follow-Up Assay (AID 2283937)
Procedure, shortened: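 Cells: HEK293-PR-A-luc, 3,000/well, 10% charcoal-stripped FBS assay medium. Compound added after 5 h; 16 h, 37C, 0% CO2. ONE-Glo luciferase, luminescence. Positive fit vs DMSO.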

[6] = CEETOX_H295R_DOC_noMTC: CeeTox H295R High-throughput Steroidogenesis Assay for DOC, maximum tolerated concentration (MTC) filtered results only (AID 2283918); conditions: actives raise or lower the signal
Procedure, shortened: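 11-Deoxycorticosterone secreted by human adrenal H295R cells quantified by HPLC-MS/MS after 48 h chemical exposure (0.1% DMSO), following 48 h 10 uM forskolin prestimulation. Concentrations not filtered by MTT-derived MTC; bidirectional fitting.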

[7] = CEETOX_H295R_ESTRADIOL_noMTC: CeeTox H295R High-throughput Steroidogenesis Assay for Estradiol, maximum tolerated concentration (MTC) filtered results only (AID 2283919); conditions: actives raise or lower the signal
Procedure, shortened: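 H295R human adrenal cells pre-stimulated 48 h with 10 uM forskolin, then exposed 48 h to chemical (0.1% DMSO final). Estradiol in medium measured by HPLC-MS/MS after MTBE extraction and dansyl derivatization; bidirectional fit versus DMSO, concentrations not MTT-filtered.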

[8] = CEETOX_H295R_PROG_noMTC: CeeTox H295R High-throughput Steroidogenesis Assay for Progesterone (PROG), maximum tolerated concentration (MTC) filtered results only (AID 2283920); conditions: actives raise or lower the signal
Procedure, shortened: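 H295R cells; forskolin 10 uM x 48 h prestim; test cpd 48 h, 0.1% DMSO final; media progesterone via LC-MS/MS; bidirectional fit vs DMSO; no MTT-based MTC filter applied.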

[9] = CEETOX_H295R_ESTRONE_noMTC: CeeTox H295R High-throughput Steroidogenesis Assay for Estrone, maximum tolerated concentration (MTC) filtered results only (AID 2283921); conditions: actives raise or lower the signal
Experimental: CEETOX_H295R is a cell-based, multiplexed-readout assay that uses H295R, a human adrenal gland cell line, with measurements taken at 48 hours after chemical dosing in a 96-well plate.CEETOX_H295R_ESTRONE_noMTC is one of 12 assay component(s) measured or calculated from the CEETOX_H295R assay (11 hormones and 1 viability assay). It is designed to make measurements of hormone induction, a form of inducible reporter, as detected with absorbance signals by HPLC-MS-MS technology. The concentrations for these components have not been pre-filtered for the maximum tolerated concentration (MTC) based on the MTT assay (_noMTC).Data from the assay component CEETOX_H295R_ESTRONE_noMTC was analyzed into 1 assay endpoint. This assay endpoint, CEETOX_H295R_ESTRONE_noMTC, was analyzed with bidirectional fitting relative to DMSO as the negative control and baseline of activity. Using a type of inducible reporter, gain or loss-of-signal activity using HPLC-MS-MS was used to understand synthesis of Estrone in H295R cell line at 48hr of chemical exposure, without filtering concentrations for maximum tolerated concentration (MTC). To generalize the intended target to other relatable targets, this assay endpoint is annotated to the steroid hormone intended target family, where the subfamily is estrogens.
Cell culture and media preparation procedures were conducted in accordance with OECD Test No. 456 guidelines, with minor modifications. H295R cells (ATCC CRL-2128) were expanded for 5 passages and frozen in batches in liquid nitrogen. […] For steroid quantification, media samples were shipped to OpAns, LLC (Durham, NC) on dry ice, and samples were thawed to room temperature prior to liquid-liquid extraction. […] Steroid hormones were separated by HPLC, eluted using a reverse phase C18 gradient with electrospray positive ionization, followed by quantification by tandem mass spectrometry (MS/MS). Data were acquired on a MassHunter Workstation Acquisition version B03.01 (Agilent Technologies, Inc.) and processed using MassHunter Quantitative Analysis for QQQ. Accuracy was determined for each hormone analyte from 3 standards to determine upper and lower limits of quantification (ULOQ and LLOQ, respectively) using a 7-point standard curve. Precision and accuracy of the extraction and quantification methods were calculated as the percent relative standard deviation (%RSD) of the spiked standards and percent spiked standard recovered, respectively. The goal was to achieve 100% accuracy (i.e., recover all spiked-in standard at quantification with minimal loss during run time) and good precision (i.e., have %RSD <15% to ensure reproducibility). Test medium was removed following chemical exposure, and cell viability was evaluated in the same wells by MTT. […]

[10] = CEETOX_H295R_TESTO_noMTC: CeeTox H295R High-throughput Steroidogenesis Assay for Testosterone (TESTO), maximum tolerated concentration (MTC) filtered results only (AID 2283924); conditions: actives raise or lower the signal
Procedure, shortened: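 H295R cells prestimulated 48 h with 10 uM forskolin, then exposed 48 h to chemicals in 0.1% DMSO final. Testosterone in medium quantified by MTBE extraction and HPLC-MS/MS; bidirectional fit versus DMSO, concentrations […] filtered by MTT-based maximum tolerated concentration.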

PGR (gene 5241), sequence (P06401 whole entry, looked up): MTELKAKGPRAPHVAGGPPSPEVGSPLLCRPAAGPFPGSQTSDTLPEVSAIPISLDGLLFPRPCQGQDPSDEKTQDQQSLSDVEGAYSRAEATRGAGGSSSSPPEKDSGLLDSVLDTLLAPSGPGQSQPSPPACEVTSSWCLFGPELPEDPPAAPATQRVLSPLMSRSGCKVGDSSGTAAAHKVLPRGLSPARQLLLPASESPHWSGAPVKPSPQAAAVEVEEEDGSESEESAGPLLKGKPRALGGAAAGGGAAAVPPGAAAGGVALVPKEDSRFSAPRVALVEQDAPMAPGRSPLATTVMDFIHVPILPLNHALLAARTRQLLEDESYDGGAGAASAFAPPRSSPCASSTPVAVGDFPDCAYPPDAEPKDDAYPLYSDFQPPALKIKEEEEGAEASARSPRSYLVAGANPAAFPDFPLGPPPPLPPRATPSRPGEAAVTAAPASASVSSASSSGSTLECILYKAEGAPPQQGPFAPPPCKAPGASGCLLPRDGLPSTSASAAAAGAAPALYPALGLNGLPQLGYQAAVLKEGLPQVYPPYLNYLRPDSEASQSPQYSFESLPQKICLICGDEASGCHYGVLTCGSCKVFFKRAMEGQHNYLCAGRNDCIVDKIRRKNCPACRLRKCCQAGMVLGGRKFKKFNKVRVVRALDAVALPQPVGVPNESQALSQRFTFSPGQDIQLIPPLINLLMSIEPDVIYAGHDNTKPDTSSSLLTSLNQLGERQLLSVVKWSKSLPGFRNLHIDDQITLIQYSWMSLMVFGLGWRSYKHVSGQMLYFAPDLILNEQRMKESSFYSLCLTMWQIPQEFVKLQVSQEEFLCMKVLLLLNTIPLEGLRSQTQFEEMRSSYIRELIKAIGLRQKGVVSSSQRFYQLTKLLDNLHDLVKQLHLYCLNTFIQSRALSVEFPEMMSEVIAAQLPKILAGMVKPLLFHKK

c1ccc2c(c1)[nH]c1ccccc12
outcome (PGR (gene 5241) [1]): inactive | outcome (PGR (gene 5241) [2]): inactive | outcome [3]: inactive | outcome [4]: inactive | outcome (PGR (gene 5241) [5]): inactive

CCCC=C(C=O)CC
outcome [6]: inactive | outcome [7]: inactive | outcome [8]: inactive | outcome [9]: inactive

CCCCC1C(=O)N(c2ccccc2)N(c2ccccc2)C1=O
outcome [6]: inactive | AC50 [8]: 38.7 µM (active) | outcome [9]: inactive

N#Cc1ccc(C2CCCc3cncn32)cc1 (configuration not stated)
AC50 [6]: 1.98 µM (active) | outcome [8]: inactive

COc1ccc(-c2coc3cc(O)cc(O)c3c2=O)cc1
AC50 (PGR (gene 5241) [2]): 29.5 µM (active) | outcome [3]: inactive | outcome [4]: inactive

COc1ccc(C(=O)/C(Br)=C\C(=O)O)cc1
AC50 [6]: 13.6 µM (active) | AC50 [8]: 8.09 µM (active) | AC50 [10]: 83.6 µM (active)

N#Cc1ccc(C(c2ccc(C#N)cc2)n2cncn2)cc1
outcome [6]: inactive | AC50 [7]: 0.0183 µM (active) | outcome [8]: inactive | AC50 [9]: 0.0263 µM (active) | outcome [10]: inactive

CC(C)c1ccc(O)c(C(C)C)c1
outcome [6]: inactive | outcome [7]: inactive | outcome [8]: inactive | outcome [9]: inactive

Oc1ccc(-c2ccccc2)c(Cl)c1
outcome (PGR (gene 5241) [1]): inactive | AC50 (PGR (gene 5241) [2]): 25.7 µM (active) | outcome [3]: inactive | outcome [4]: inactive | outcome (PGR (gene 5241) [5]): inactive

Nc1ccc(C(=O)OCCCOC(=O)c2ccc(N)cc2)cc1
outcome (PGR (gene 5241) [2]): inactive | outcome [3]: inactive | outcome [4]: inactive
